Out of some 5,600 compounds screened, about 390 (7%) showed an effect of 50% or more. This excerpt belongs to a sample that is enriched for strong results. Residues, ends and D or L forms follow the SMILES beside them.
Target: T1, Protein deacetylase HDAC6 (Homo sapiens) (UniProt Q9UBN7)
T1 sequence (whole entry): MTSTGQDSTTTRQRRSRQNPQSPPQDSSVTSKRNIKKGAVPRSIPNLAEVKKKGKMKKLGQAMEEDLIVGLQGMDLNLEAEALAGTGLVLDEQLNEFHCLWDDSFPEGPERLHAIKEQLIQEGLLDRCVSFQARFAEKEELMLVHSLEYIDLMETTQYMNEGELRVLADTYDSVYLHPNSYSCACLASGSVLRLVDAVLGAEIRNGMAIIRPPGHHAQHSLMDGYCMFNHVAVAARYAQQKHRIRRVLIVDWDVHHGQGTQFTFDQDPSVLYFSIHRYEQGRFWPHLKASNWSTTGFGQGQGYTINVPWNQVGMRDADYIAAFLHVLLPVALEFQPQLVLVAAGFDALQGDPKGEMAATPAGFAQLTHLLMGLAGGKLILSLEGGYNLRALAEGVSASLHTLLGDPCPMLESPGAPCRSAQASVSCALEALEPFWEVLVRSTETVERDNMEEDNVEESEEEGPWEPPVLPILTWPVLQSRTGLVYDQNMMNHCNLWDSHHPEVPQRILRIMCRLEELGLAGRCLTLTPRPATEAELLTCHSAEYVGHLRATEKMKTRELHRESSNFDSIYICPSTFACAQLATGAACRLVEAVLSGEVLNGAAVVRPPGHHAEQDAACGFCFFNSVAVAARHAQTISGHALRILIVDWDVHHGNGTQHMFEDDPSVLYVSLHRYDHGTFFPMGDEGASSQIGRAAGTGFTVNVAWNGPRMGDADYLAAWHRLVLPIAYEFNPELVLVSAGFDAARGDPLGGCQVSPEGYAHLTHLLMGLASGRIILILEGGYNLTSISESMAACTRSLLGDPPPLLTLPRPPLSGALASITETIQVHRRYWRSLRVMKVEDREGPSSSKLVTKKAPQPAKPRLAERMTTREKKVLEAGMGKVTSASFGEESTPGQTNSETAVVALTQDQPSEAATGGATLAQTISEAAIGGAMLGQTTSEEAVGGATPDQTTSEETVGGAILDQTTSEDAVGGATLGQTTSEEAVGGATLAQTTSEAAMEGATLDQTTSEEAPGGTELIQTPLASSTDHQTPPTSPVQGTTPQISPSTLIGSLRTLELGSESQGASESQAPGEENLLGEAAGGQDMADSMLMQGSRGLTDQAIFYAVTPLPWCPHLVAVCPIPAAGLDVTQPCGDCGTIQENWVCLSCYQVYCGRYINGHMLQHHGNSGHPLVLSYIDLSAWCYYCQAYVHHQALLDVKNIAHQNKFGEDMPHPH
Conditions: at 10 µM

| Compound | inhibition [%] |
| --- | --- |
| CN(NC(=O)CC(=O)NN(C)C(=S)c1ccccc1)C(=S)c1ccccc1 | 1.95 |
| CCc1cncnc1N1CCN(Cc2nc3cc(C(F)(F)F)ccc3[nH]2)CC1 | 2.81 |
| C[C@]1(O)C[C@@H](c2nc(-c3ccc4ccc(-c5ccccc5)nc4c3)c3c(N)nccn32)C1 | 29.4 |
| COC(=O)c1ccccc1-c1c2ccc(N)cc2[o+]c2cc(N)ccc12 | 2.6 |
| CN(Cc1ccccc1)C(=O)[C@H](Cc1ccc2ccccc2c1)NC(=O)[C@@H]1C[C@@H](O)CN1C(=O)c1cn(C)c2ccccc12 | 84.1 |
| Cc1c(-c2ccccc2F)[nH]c(N)c1C#N | 28.6 |
| CC(C)(C)c1cc(C(=O)/C(C#N)=N/Nc2cccc(Cl)c2)no1 | 58.9 |
| C[C@H]1CC[C@H](n2c3cnccc3c3cnc(Nc4ccc5c(n4)CCN(C(=O)CO)C5)nc32)CC1 | -9.6 |
| O=C(/C=C/c1c(C(=O)O)[nH]c2cc(Cl)cc(Cl)c12)Nc1ccccc1 | 27.4 |
| Nc1cccc(-c2cc3c(Oc4cccc(O)c4)ncnc3[nH]2)c1 | 55.1 |
| COc1cccc(-c2cc(=O)c3ccccc3o2)c1N | 97.4 |
| CC(=O)NC(C(=O)O)C(C)(C)SN=O (stereo not drawn) | 2.51 |
| CC1=C(/C=C/C(=C/C=C/C(C)=C/C(=O)O)c2ccc(C)cc2)C(C)(C)CCC1 | 32.2 |
| N#C/C(=C\c1ccc(O)c(O)c1)C(=O)Nc1ccccc1 | 89 |
| O=C(Nc1ccc([N+](=O)[O-])cc1O)Nc1ccccc1Br | 101 |
| CN(C)CCN(Cc1cccs1)c1ccccn1 | 11.5 |
| O=c1oc2ccccc2c(O)c1Cc1c(O)c2ccccc2oc1=O | -8.39 |
| O=c1c(O)c(-c2ccc(O)cc2)oc2cc(O)cc(O)c12 | 98.8 |
| Nc1nc(N)nc(-c2cc(Cl)ccc2Cl)n1 | 17.2 |
| O=C(O)[C@H]1O[C@H](Oc2cc3oc(-c4ccccc4)cc(=O)c3c(O)c2O)[C@H](O)[C@@H](O)[C@@H]1O | 61.7 |
| CCn1c(-c2nonc2N)nc2cnc(Oc3cccc(NC(=O)c4ccc(OCCN5CCOCC5)cc4)c3)cc21 | 7.09 |
| CCCCC(=O)NCCc1c(Cc2ccccc2)[nH]c2ccccc12 | -8.08 |
| Cn1c(NC[C@@H](N)Cc2ccccc2)nc(-c2ccncc2)c(-c2ccc3ccccc3c2)c1=O | 0.59 |
| COc1ccccc1OC(=O)C(C)c1ccc(CC(C)C)cc1 (stereo not drawn) | 10.7 |
| Oc1ccc(/C=C/c2cc(O)cc(O)c2)cc1 | 97 |
| COc1ccc2cc1Oc1ccc(cc1)C[C@H]1c3c(cc4c(c3Oc3cc5c(cc3OC)CCN(C)[C@@H]5C2)OCO4)CCN1C | -6.05 |
| NCC(=O)N[C@@H](CCC(N)=O)C(=O)O (H-Gly-Gln-OH) | 29.1 |

| Compound | inhibition [%] |
| --- | --- |
| CC(C)[C@@H]1CC[C@@H](C)C[C@@H]1P(=O)(c1ccccc1)c1ccccc1 | -9.96 |
| O=C1C(Cl)=C(NCCN2CCOCC2)C(=O)c2ncccc21 | -2.93 |
| CCO/N=C(/C(=O)NC1C(=O)N2C(C(=O)O)=C(Sc3nc(-c4cc[n+](C)cc4)cs3)CS[C@H]12)c1nsc(NP(=O)(O)O)n1 (stereo partly drawn) | 20.6 |
| O=C(O)CCCN1C(=O)c2cccc3cccc(c23)C1=O | -3.55 |
| O=C(Nc1ccc(C(=O)O)c(O)c1)c1ccccc1 | 68.6 |
| COc1ccc2c(C(=S)N(C)CC(=O)O)cccc2c1C(F)(F)F | 8.32 |
| COc1ccc2cc1Oc1cc3c(cc1OC)CC[N+](C)(C)[C@H]3Cc1ccc(cc1)Oc1c(OC)c(OC)cc3c1[C@@H](C2)[N+](C)(C)CC3 | 16.5 |
| CCOc1ccccc1C(=O)O | 0.84 |
| Nc1nc(O)c2c(n1)NCC(CNc1ccc(C(=O)N[C@@H](CCC(=O)O)C(=O)O)cc1)N2 (stereo partly drawn) | -7.59 |
| COc1cccc(CCc2ccccc2OCC[C@@H]2C[C@@H](O)CN2C)c1 | 12.1 |
| O=C1NCCN1CCN1CCC(c2cn(-c3ccc(F)cc3)c3ccc(Cl)cc23)CC1 | 3.95 |
| CCc1cc2c(cc1CC)CC(NC[C@H](O)c1ccc(O)c3[nH]c(=O)ccc13)C2 | 15.6 |
| N[C@@H](Cc1ccc(B(O)O)cc1)C(=O)O | 0.83 |
| N=C(Nc1ccc(I)cc1)NC1C2CC3CC(C2)CC1C3 (stereo not drawn) | 1.97 |
| C/C(=C\C(=O)Nc1ccccc1C(=O)O)c1ccc2ccccc2c1 | 27.8 |
| CN1[C@@H]2CC[C@H]1C[C@@H](OC(=O)c1c[nH]c3ccccc13)C2.CN1[C@@H]2CC[C@H]1C[C@H](OC(=O)c1c[nH]c3ccccc13)C2 | 2.5 |
| CN1C(CSCC(F)(F)F)Nc2cc(Cl)c(S(N)(=O)=O)cc2S1(=O)=O (stereo not drawn) | 11.5 |
| O[C@@H](COc1cccc2ncccc12)CN1CCN([C@@H]2c3ccccc3[C@@H]3[C@H](c4ccccc42)C3(F)F)CC1 | 10.7 |
| Cc1cc(-c2nncc3c(C(C)(C)C)c(OCc4ncnn4C)nn23)no1 | -0.39 |
| CC(C)(COP(=O)(O)OP(=O)(O)OC[C@H]1O[C@@H](n2cnc3c(N)ncnc32)[C@H](O)[C@@H]1OP(=O)(O)O)[C@@H](O)C(=O)NCCC(=O)NCCS | 15.2 |
| COc1cccc(OCCCN)c1-c1cc(Nc2cnc(C#N)cn2)n[nH]1 | -3.28 |
| CO[C@@H]1[C@H](OC(=O)/C=C/C=C/C=C/C=C/C(=O)O)CC[C@]2(CO2)[C@H]1[C@@]1(C)O[C@@H]1CC=C(C)C | 3.49 |
| C=CC[N+]12CC[C@@]34c5ccccc5N5/C=C6/[C@H]7C[C@H]8[C@@]9(CC[N@@+]8(CC=C)C/C7=C/CO)c7ccccc7N(/C=C(/[C@@H](C[C@@H]31)/C(=C\CO)C2)[C@H]54)[C@@H]69 (stereo partly drawn) | 31.2 |
| O=C(/C=C/c1cccc(S(=O)(=O)Nc2ccccc2)c1)NO | 102 |
| N#CC(c1ccnc(OCc2ccc(CN3CCOCC3)cc2)n1)c1nc2ccccc2s1 (stereo not drawn) | 73.7 |
| NC(=O)OC[C@@H]1[C@H](NC(=O)/C(=N\OCC(=O)O)c2csc(N)n2)C(=O)N1S(=O)(=O)O | 1.5 |
